Screening data from PubChem BioAssay.
mHTT-CaM PPI inh = inhibitors of human mutant huntingtin-calmodulin interaction. inhibition, % at 15 µM. AlphaScreen His-mHTT/GST-CaM binding, luminescence. 3.6% of 190,000 active. P42858;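 note: 0% = both proteins with DMSO and 100% = one protein alone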
Target sequence (P42858 whole entry, looked up, stated change not applied): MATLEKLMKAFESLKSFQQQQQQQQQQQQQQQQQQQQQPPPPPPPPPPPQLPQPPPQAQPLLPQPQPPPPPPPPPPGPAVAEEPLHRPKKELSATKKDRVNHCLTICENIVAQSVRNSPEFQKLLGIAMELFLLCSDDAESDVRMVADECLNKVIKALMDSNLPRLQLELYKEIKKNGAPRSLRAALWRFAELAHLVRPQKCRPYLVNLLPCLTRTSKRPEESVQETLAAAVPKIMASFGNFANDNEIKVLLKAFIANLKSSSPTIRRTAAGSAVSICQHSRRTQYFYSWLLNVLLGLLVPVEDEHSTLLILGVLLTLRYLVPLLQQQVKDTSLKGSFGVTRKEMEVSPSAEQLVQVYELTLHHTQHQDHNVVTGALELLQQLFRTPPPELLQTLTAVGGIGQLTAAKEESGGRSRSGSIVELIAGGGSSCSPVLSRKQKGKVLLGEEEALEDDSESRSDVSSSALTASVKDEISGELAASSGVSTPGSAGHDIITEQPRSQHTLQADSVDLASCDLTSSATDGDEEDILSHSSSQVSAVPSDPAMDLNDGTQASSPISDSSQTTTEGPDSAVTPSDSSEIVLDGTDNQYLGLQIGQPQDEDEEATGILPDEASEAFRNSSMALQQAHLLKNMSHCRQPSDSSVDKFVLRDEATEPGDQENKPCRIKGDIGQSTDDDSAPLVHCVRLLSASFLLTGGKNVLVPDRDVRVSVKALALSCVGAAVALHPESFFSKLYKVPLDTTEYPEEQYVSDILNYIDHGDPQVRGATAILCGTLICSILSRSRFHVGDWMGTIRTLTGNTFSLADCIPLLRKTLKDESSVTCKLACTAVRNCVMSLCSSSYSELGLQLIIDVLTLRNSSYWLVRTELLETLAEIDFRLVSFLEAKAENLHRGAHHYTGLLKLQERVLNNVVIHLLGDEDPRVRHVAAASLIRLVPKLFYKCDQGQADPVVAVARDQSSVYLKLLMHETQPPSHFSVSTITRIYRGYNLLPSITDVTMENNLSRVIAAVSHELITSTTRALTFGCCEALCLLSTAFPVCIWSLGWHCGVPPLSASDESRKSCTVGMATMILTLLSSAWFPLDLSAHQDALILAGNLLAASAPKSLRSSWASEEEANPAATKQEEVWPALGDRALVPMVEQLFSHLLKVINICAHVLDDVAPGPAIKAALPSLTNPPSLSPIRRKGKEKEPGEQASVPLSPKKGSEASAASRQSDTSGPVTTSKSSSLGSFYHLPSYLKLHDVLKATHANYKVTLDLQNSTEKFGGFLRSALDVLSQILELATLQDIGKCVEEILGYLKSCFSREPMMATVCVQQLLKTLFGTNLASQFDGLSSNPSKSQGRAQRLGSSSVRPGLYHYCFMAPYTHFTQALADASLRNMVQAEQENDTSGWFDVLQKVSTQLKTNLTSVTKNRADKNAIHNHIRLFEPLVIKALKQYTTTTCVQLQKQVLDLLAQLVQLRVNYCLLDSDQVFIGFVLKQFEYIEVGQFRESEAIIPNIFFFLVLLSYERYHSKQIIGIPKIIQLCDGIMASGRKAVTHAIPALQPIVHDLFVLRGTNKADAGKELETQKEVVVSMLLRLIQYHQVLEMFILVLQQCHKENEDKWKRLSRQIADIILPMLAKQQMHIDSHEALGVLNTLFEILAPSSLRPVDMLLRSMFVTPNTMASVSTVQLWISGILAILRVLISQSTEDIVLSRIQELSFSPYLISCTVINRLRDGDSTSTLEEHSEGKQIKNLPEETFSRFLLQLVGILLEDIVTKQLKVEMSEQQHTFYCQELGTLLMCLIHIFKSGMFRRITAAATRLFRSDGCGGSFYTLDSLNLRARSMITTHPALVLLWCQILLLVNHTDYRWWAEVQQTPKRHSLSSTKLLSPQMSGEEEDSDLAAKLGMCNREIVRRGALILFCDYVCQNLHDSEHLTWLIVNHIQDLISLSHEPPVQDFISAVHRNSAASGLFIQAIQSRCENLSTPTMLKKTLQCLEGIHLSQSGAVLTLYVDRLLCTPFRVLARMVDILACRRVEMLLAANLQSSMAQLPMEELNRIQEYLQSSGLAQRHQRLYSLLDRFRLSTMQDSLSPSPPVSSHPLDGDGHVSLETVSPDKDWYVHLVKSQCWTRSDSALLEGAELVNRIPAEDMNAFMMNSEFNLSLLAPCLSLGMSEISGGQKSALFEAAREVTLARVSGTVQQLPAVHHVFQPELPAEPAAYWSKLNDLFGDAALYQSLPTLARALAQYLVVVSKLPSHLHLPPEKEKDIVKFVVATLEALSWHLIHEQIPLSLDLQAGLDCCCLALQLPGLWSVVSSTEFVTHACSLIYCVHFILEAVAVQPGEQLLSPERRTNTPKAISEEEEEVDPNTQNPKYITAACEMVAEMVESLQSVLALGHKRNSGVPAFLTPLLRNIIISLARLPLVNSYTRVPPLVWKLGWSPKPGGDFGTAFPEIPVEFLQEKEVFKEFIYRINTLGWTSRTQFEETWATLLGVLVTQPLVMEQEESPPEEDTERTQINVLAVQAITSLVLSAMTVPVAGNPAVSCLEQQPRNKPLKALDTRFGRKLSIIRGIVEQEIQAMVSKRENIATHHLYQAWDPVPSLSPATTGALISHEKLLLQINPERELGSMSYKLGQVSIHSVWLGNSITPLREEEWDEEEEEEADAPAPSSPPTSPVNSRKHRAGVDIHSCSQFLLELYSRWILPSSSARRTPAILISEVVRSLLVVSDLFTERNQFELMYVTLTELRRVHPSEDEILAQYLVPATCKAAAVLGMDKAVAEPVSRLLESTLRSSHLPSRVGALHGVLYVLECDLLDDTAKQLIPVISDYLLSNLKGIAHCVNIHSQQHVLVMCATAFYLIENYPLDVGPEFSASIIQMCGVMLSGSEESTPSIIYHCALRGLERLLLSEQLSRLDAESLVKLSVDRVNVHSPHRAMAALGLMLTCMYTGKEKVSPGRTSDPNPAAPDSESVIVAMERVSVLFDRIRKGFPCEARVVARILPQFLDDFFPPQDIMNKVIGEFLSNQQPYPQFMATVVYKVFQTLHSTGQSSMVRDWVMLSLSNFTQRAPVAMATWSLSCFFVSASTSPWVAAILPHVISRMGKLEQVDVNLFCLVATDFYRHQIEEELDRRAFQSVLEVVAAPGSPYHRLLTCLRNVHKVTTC
Pf apPOL block = Pf-apPOL DNA polymerase inhibition | Recombinant Pf-apPOL, molecular beacon fluorescence, 1.5 h | inhibition, % at 10 µM | 0.25% of 210,000 active | AID 1794808
The depositor's hits bear a star. An excerpt weighted towards active compounds, which were near 3.6% of everything screened. Cut-off read from the data, not from the text of the source: active = inhibition above about 50%; inactive = the rest.

What do the screens show for `COc1ccc(C2CC(c3ccc(OC)cc3OC)=NN2c2ccccc2)cc1` (stereo not given)?
Pf apPOL block: -7

Results for O=C(NCC1COC2(CCCC2)O1)C(=O)NC1CCCC1 (stereo not given) ?
mHTT-CaM PPI inh: -7; Pf apPOL block: -3

Results for Cc1nc(-c2ccncc2)nc2c1CCC(=O)N2CCN1CCCC1 ?
mHTT-CaM PPI inh: 28; Pf apPOL block: 56*

How did O=C(O)C1Nc2c(O)ccc(Br)c2C2C=CCC12 (stereo not given) do in these assays?
mHTT-CaM PPI inh: 100*; Pf apPOL block: -2

How did O=C(Nc1ccc(F)cc1)c1cc([N+](=O)[O-])nn1Cc1ccccc1 do in these assays?
mHTT-CaM PPI inh: 3; Pf apPOL block: -8

What do the screens show for `CCOc1ccc2nc(C)cc(Nc3ccc(OCc4ccccc4Cl)cc3)c2c1`?
mHTT-CaM PPI inh: 98*; Pf apPOL block: -2

Results for O=C1N=C(N2CCCC2)S/C1=C/C=C/c1ccccc1 ?
mHTT-CaM PPI inh: 76*; Pf apPOL block: -2

Results for CCn1c(=O)c(Nc2ccc(F)c(Cl)c2)nc2ccncc21 ?
mHTT-CaM PPI inh: 2; Pf apPOL block: -2

How did Cc1ccc2[nH]cc(CCN3CC(C(=O)Nc4ccc(F)cc4F)CC3=O)c2c1 (stereo not given) do in these assays?
mHTT-CaM PPI inh: 14; Pf apPOL block: 0

Results for Cc1cc(OCC(=O)Nc2ccc(F)cc2Cl)nc(N2CCCC(C)C2)n1 (stereo not given) ?
mHTT-CaM PPI inh: -10; Pf apPOL block: 0

How did CCCSc1nnc2c(n1)OC(c1cc3c(cc1[N+](=O)[O-])OCO3)Nc1ccccc1-2 (stereo not given) do in these assays?
mHTT-CaM PPI inh: -6; Pf apPOL block: 4

Results for COc1ccccc1NS(=O)(=O)c1ccc2c(c1)CC(C)N2C(C)=O (stereo not given) ?
mHTT-CaM PPI inh: -2; Pf apPOL block: -1

What do the screens show for `Cc1ccc(-n2ncc3c(=O)[nH]c(SCC(=O)O)nc32)cc1C`?
mHTT-CaM PPI inh: 10; Pf apPOL block: 72*

Results for COc1ccc(Cl)cc1NC(=O)c1c(NCc2ccncc2)sc2c1CCCC2 ?
mHTT-CaM PPI inh: 79*; Pf apPOL block: -20

Results for COc1cc(C2C3=C(CCCC3=O)Nc3nc(-c4ccc(O)cc4)nn32)cc(OC)c1OC (stereo not given) ?
mHTT-CaM PPI inh: 12; Pf apPOL block: -2

What do the screens show for `COc1ccc2[nH]cc(CCN3CC(C(=O)Nc4cc(F)cc(F)c4)CC3=O)c2c1` (stereo not given)?
mHTT-CaM PPI inh: 31; Pf apPOL block: -5

What do the screens show for `O=C(c1ccccc1)N1CCc2c(nc3cc(-c4ccccc4)[nH]n3c2=O)C1`?
mHTT-CaM PPI inh: 49; Pf apPOL block: 51*

What do the screens show for `CNc1ccc(Cl)c2c1C(=O)c1ccccc1C2=O`?
mHTT-CaM PPI inh: 77*; Pf apPOL block: 33

Results for O=C(c1ccco1)N1CCN(Cc2ccncc2)CC1 ?
mHTT-CaM PPI inh: -4; Pf apPOL block: -3

What do the screens show for `O=C1Nc2ccccc2Oc2cc([N+](=O)[O-])cc(Oc3ccc(Cl)cc3)c21`?
mHTT-CaM PPI inh: 51*; Pf apPOL block: -2

What do the screens show for `COc1ccc(NC(=O)CN2CCN(C3c4ccccc4-c4ccccc43)CC2)cc1Cl`?
mHTT-CaM PPI inh: 40; Pf apPOL block: 1

Results for COc1ccc([C@H]2C[C@H](O)[C@@H](n3cc(COC(=O)c4ccccc4)nn3)CN2Cc2cccs2)cc1 ?
mHTT-CaM PPI inh: 90*; Pf apPOL block: 2

Results for CCOCCCNC(=O)C1(C)CCC(=O)N1c1cc(Cl)ccc1OC (stereo not given) ?
mHTT-CaM PPI inh: -2; Pf apPOL block: -3

How did CCc1ccccc1NC(=O)c1csc(-c2ccc(C)n2C)n1 do in these assays?
mHTT-CaM PPI inh: 35; Pf apPOL block: -3

What do the screens show for `CCOc1ccc(N2C(=O)Nc3ccc(Br)cc3C2(O)C(=O)NC(C)C)cc1` (stereo not given)?
mHTT-CaM PPI inh: 7; Pf apPOL block: -7

Results for O=C(CCc1ccc2cc[nH]c2c1)NCc1cccc(Cl)c1 ?
mHTT-CaM PPI inh: 18; Pf apPOL block: -1

What do the screens show for `COCCCNC(=O)c1ccc2c(c1)ncn2-c1ccc(C)c(Cl)c1`?
mHTT-CaM PPI inh: -1; Pf apPOL block: 25

Results for CC(C)C(=O)N1CCc2nc3cc(-c4ccccc4Cl)[nH]n3c(=O)c2C1 ?
mHTT-CaM PPI inh: 58*; Pf apPOL block: 13

What do the screens show for `CNC(=O)c1cc2c(=O)n3cc(C)ccc3nc2n(Cc2ccco2)c1=N`?
mHTT-CaM PPI inh: 0; Pf apPOL block: 15

How did CSc1nnc2c(n1)OC(c1ccccn1)Nc1ccc(Br)cc1-2 (stereo not given) do in these assays?
mHTT-CaM PPI inh: 22; Pf apPOL block: -10

What do the screens show for `COc1ccc(C(CCN2CCCCC2)c2c(O)cc(OC)cc2OC)cc1` (stereo not given)?
mHTT-CaM PPI inh: -1; Pf apPOL block: -8

How did CC1=NN(c2ccc(C)c(C)c2)C(=O)/C1=C/c1ccc([N+](=O)[O-])cc1 do in these assays?
mHTT-CaM PPI inh: 53*; Pf apPOL block: 3

What do the screens show for `COc1ccc(N2CC(c3nnc(NC(=O)Cc4cccs4)o3)CC2=O)cc1` (stereo not given)?
mHTT-CaM PPI inh: 65*; Pf apPOL block: -6

What do the screens show for `C=CCNc1nc(-c2ccncc2)cs1`?
mHTT-CaM PPI inh: -1; Pf apPOL block: -4

Results for Cc1ccc(C)c(NC(=O)Cc2nc(-c3ccccc3)n[nH]2)c1 ?
mHTT-CaM PPI inh: -10; Pf apPOL block: -3

What do the screens show for `COc1ccccc1-c1noc(C2CCCN2C(=O)NCc2ccc(F)cc2)n1` (stereo not given)?
mHTT-CaM PPI inh: 1; Pf apPOL block: -3

How did Cc1cccc(NC(=O)NCCC2CCN(C(=O)NC3CCCCC3)CC2)c1 do in these assays?
mHTT-CaM PPI inh: -14; Pf apPOL block: -6

How did O=C(COc1ccccc1F)OCc1cc(-c2cc3ccccc3o2)on1 do in these assays?
mHTT-CaM PPI inh: -8; Pf apPOL block: -9

What do the screens show for `COc1ccc(C(CC(=O)c2ccc(Br)cc2)S(=O)(=O)c2ccccc2)cc1` (stereo not given)?
mHTT-CaM PPI inh: 2; Pf apPOL block: 17

How did O=C(Cn1[nH]c2c(cnc3ccc(F)cc32)c1=O)Nc1ccc(F)cc1 do in these assays?
mHTT-CaM PPI inh: 4; Pf apPOL block: -1

Results for O=C(c1ccc(F)cc1)N1CCC2(C1)C(=O)Nc1ccccc12 (stereo not given) ?
mHTT-CaM PPI inh: -3; Pf apPOL block: -1

What do the screens show for `CS(=O)(=O)C(C#N)=Cc1ccc(Cl)s1`?
Pf apPOL block: -8

What do the screens show for `COc1cc(/C=C2\NC(=O)NC2=O)cc(Cl)c1OCc1ccc([N+](=O)[O-])cc1`?
mHTT-CaM PPI inh: 8; Pf apPOL block: -6

Results for Cc1ccnc(NC(c2ccc([N+](=O)[O-])cc2)c2ccc3cccnc3c2O)c1 (stereo not given) ?
mHTT-CaM PPI inh: 100*; Pf apPOL block: -8

Results for CC1CCN(c2ccc(/C=C(\C#N)c3nn(CCO)c(N)c3C#N)cc2[N+](=O)[O-])CC1 ?
mHTT-CaM PPI inh: 14; Pf apPOL block: 1

What do the screens show for `Cc1nnc(N2C(=O)C(O)=C(C(=O)c3ccco3)C2c2ccccc2F)s1` (stereo not given)?
mHTT-CaM PPI inh: 57*; Pf apPOL block: -19

Results for Cc1ccc(NC(=O)N2CCc3c(c(-c4nc(-c5ccccc5)no4)nn3C)C2)c(C)c1 ?
mHTT-CaM PPI inh: 15; Pf apPOL block: -4

What do the screens show for `CCC(=O)NC(c1ccccc1OC)c1cc([N+](=O)[O-])c2cccnc2c1O` (stereo not given)?
mHTT-CaM PPI inh: 100*; Pf apPOL block: -4

How did Cc1cc(N2CCN(C(=O)c3cc(F)c(F)cc3Cl)CC2)c(F)cc1[N+](=O)[O-] do in these assays?
mHTT-CaM PPI inh: 6; Pf apPOL block: -4

Results for Oc1oc(-c2ccccc2Br)nc1C=Nc1cccc(Cl)c1 ?
mHTT-CaM PPI inh: 4; Pf apPOL block: -5

Results for O=C(NCc1ccc(F)cc1)c1cncc(-c2cccc(C(F)(F)F)c2)c1 ?
mHTT-CaM PPI inh: -10; Pf apPOL block: 1

Results for COc1ccc(-n2nc3c(c2NC(=O)c2ccco2)CS(=O)(=O)C3)cc1 ?
mHTT-CaM PPI inh: 4; Pf apPOL block: 1
